Source: PubChem BioAssay (National Center for Advancing Translational Sciences (NCATS))
Only a selection was taken, and hits are over-represented in it overall.
RXFP1 ag: activates the human relaxin receptor RXFP1; HEK293T-RXFP1 cAMP TR-FRET, 30 min; response scale: percent of porcine relaxin response, buffer zero; Potency, µM (doses to about 57.5 µM), for inactives: top-dose activation, actives largely listed as activators; actives 0.3% (n = 370,000); AID 2676; note: potency is the fitted concentration of half-maximal effect; % is set by controls: 0 for no effect and ±100 for the full control effect; nearly all actives have a fitted effect of over 60% in size
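HEK293 cells stably expressing RXFP1, treated 30 min at 37C with compounds plus PDE4 inhibitor Ro 20174; cAMP measured by HTRF TR-FRET. Normalized to buffer and 29 nM porcine relaxin; EC50 by Hill fit.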
RXFP1 antag: antagonists of human relaxin receptor RXFP1. activity change, negative = inhibition, % at 57.5 µM. AID 1259400. Q9HBX9. actives 0.59% (n = 350,000). HEK293-RXFP1, relaxin-stimulated cAMP HTRF, 30 min; stronger effect = lower value;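 active = activity change of -60% or lower, but not beyond a set lower limit; inconclusive = change between -60% and -40%, or beyond the set limit; inactive = change above -40%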; note: % is set by controls: 0 for no effect and ±100 for the full control effect
PTHR1 ag: agonists of human PTHR1 parathyroid hormone receptor | Q03431 | HEK293 GP2 PTHR1 cells, GloSensor cAMP luminescence, 1 h | Potency, µM (top dose mostly 115 µM), for inactives: top-dose activation, most hits filed as activators | actives 0.075% (n = 410,000); note: potency is the fitted concentration of half-maximal effect; nearly all actives have a fitted effect of over 55% in size
Target sequence (Q03431 whole entry, looked up): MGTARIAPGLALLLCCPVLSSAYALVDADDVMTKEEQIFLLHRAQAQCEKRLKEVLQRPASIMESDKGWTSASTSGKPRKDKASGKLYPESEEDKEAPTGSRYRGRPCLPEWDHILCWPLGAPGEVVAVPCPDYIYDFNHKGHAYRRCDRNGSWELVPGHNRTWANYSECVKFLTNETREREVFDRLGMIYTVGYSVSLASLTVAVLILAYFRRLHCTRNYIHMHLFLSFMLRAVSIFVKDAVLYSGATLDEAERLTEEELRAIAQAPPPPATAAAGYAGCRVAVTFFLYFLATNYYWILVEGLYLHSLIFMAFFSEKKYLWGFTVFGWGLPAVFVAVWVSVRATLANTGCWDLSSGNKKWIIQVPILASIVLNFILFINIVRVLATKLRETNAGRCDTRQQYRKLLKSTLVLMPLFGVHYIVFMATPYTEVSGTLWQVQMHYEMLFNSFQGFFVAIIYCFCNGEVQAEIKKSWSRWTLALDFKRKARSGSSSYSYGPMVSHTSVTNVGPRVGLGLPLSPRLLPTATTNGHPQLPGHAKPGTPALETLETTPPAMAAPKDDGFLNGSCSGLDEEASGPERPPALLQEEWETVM
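HEK-293-derived GP2 cells expressing PTHR1 and a GloSensor cAMP reporter, 3,000/well, plated overnight, given luciferin plus IBMX (each 0.5 mM as added) for 1 h at 37 °C, then compound for 1 h at 37 °C. Luminescence was read after 15 min at room temperature.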
NPSR antag: neuropeptide S receptor (human) antagonism, cAMP | Q6W5P4 | CHO-NPSR cells, cAMP TR-FRET, antagonist mode | Potency, µM (highest dose often 38.3 µM), inactives show top-dose activity change, negative = inhibition, hits mostly inhibitors | actives 1% (n = 220,000); note: potency is the fitted concentration of half-maximal effect; % is set by controls: 0 for no effect and ±100 for the full control effect; nearly all actives have a fitted effect of over 50% in size
TSHR antag: antagonists of human thyroid stimulating hormone receptor | P16473 | TSHR-expressing cells, TSH-stimulated cAMP HTRF, 2 h; stronger effect = lower value | activity change, negative = inhibition, % at 11.5 µM | actives 0.2% (n = 330,000);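 active = activity change below a set negative limit, meaning inhibition stronger than a set level, cut at about -70% in these data; inconclusive = activity change between two set negative limits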; note: % is set by controls: 0 for no effect and ±100 for the full control effect
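Cell-based HTRF cAMP assay; TSHR cells + compound, TSH EC80 (4nM final), 2 h, 37 deg C. Lysis with anti-cAMP cryptate and cAMP-d2, 30 min RT, read 665/620 nm.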
TCR activator: activators of T cell receptors; primary human leukocytes, anti-CD3, IL-2 HTRF, 48 h; Potency, µM (doses to about 9.22 µM), for inactives: top-dose activation of IL-2 secretion, hits mostly activators; 330,000 tested, under 10 active; AID 504894; note: % of control where 0% means no effect
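TCR engagement came from a-CD3 beads alone, with compounds added to primary human leukocytes for 48 hr. Secreted IL-2 bridged europium cryptate- and d2-labelled anti-IL-2 antibodies, giving FRET emission at 665nm after 320nm excitation.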
* marks the source's active call; other numbers are inactive results; i = inactive; ? = inconclusive; · = no result given; [ ] = another dose, or the depositor's remark. Unless noted, calls come from the whole dose curve; as a rule, active = well fitted curve in the direction sought with a large enough effect; inconclusive = small, poorly fitted or top-dose-only effect, or another doubt; inactive = no such curve, though single readings can be large; an effect the other way counts as inactive or inconclusive.

SMILES | RXFP1 ag | RXFP1 antag | PTHR1 ag | NPSR antag | TSHR antag | TCR activator
CCN1CCN(CCCNC(=O)Cn2c(-c3cccs3)cc3cc(Cl)ccc32)CC1 | 3.0% | -69.0* | -20.1% | · | · | ·
CCCC1(c2ccccc2)NC(=O)N(CC(=O)Nc2sc(-c3ccccc3)cc2C(=O)OCC)C1=O (centres undefined) | 28.2µM* | -7.2 | i | ? | 15.5 | -31.2%
O=C(Cn1c(C(=O)N2CCc3ccccc3C2)cc2sccc21)c1ccccc1 | 0.5% | -2.1 | 22.4µM* | 8.2%[7.67 µM] | -17.0 | ·
O=C1/C(=C/c2ccncc2)SC(=S)N1N1CCOCC1 | -0.9% | -33.8 | -23.8% | 5.8% | 7.1 | 1.5%
Cc1cc(OCCOCC[N+](C)(C)Cc2ccccc2)ccc1C(C)(C)CC(C)(C)C | · | -29.1 | · | · | · | ·
Cc1ccc(S(=O)(=O)c2cn(Cc3ccccc3)c3cc(N4CCCC4)c(F)cc3c2=O)cc1 | 5.9% | -8.4 | i | · | · | ·
O=C1CC(c2ccc(Cl)cc2)CC(=O)N1 | · | -3.0 | · | · | · | ·
CN1/C(=C\C(=O)COC(=O)c2ccco2)C(C)(C)c2ccccc21 | -1.5% | -4.3 | -34.8% | 4.4% | -6.7 | 1.2%
COc1ccccc1CC(Cc1nc2ccccc2[nH]1)c1nc2ccccc2[nH]1 (centres undefined) | 1.5% | -66.9* | i | 43.7% | -13.1 | 2.6%
Cc1ccc(-n2c(=O)c3ccc(C(=O)NCc4ccccc4Cl)cc3n(CC(=O)Nc3cccc(F)c3)c2=O)cc1 | 11.9% | · | i | · | · | ·
COc1cc(/C=C/C(=O)O[C@H]2CC[C@]34C[C@]35CC[C@]3(C)[C@@H]([C@H](C)CCC=C(C)C)CC[C@@]3(C)C5CCC4C2(C)C)ccc1O (some centres undefined) | · | 9.5 | · | · | · | ·
Cc1cc(C(=O)COC(=O)c2ccc(O)cc2O)c(C)n1-c1ccccc1 | -3.0% | -87.2* | -36.0% | · | ? | -2.0%
O=C(NCc1ccco1)/C(=C/c1ccc(C(F)(F)F)cc1)c1nc2ccccc2[nH]1 | 2.6% | -7.9 | -28.8% | -47.8% | -6.5 | -2.5%[46.1 µM]
O=S(=O)(c1ccccc1)N1CCC(c2ccncc2)CC1 | -0.8% | -105.7* | -78.2% | · | · | ·
COc1cc(CNCc2ccccc2)c(Br)cc1OC1CCCC1 | -2.1% | -60.9* | i | ? | -7.0 | 4.0%
COc1cc(/C=C(/C(=O)c2cccs2)c2nc3ccccc3[nH]2)cc(OC)c1O | -3.6% | -20.4 | -27.6%[57.5 µM] | 12.6µM* | -12.0 | 2.9%
Cc1ccc(C)c(N2CCN(C(=O)c3cc(S(=O)(=O)N4CCCCCC4)cn3C)CC2)c1 | -0.6% | · | -16.9% | · | · | ·
CCC(C)(C)C1CCc2c(sc(NC(=O)c3ccccc3C(=O)O)c2C#N)C1 (centres undefined) | 0.2% | -69.3* | -12.2% | ? | -23.8 | -4.3%
N#CC1=C(N)N2C(=C(C#N)C1c1ccc(Br)cc1)Nc1ccccc12 (centres undefined) | 1.8% | -10.4 | -32.8% | -11.1%[46.1 µM] | -78.6* | 6.5%[46.1 µM]
CC12CCC(=O)N1C(C(=O)N1CCN(S(=O)(=O)c3ccc(Br)cc3Cl)CC1)CS2 (centres undefined) | 4.7% | -66.2* | -12.9% | · | 3.5 | 2.7%
CCN(CC)CCCN(C(=O)c1ccco1)c1nc(-c2ccc(C)cc2)cs1 | -0.1% | -14.2 | ? | 56.0% | -6.9 | 3.1%
COc1ccc(CN2CCN(C(c3ccc(F)cc3)c3ccc(F)cc3)CC2)c(OC)c1OC | · | -105.7* | -19.5% | · | · | -7.5%
CC(C)CC(=O)Nc1ccc2nc(SCC(=O)N3CCc4ccccc43)sc2c1 | 1.0% | · | i | · | · | ·
COc1cccc(CNC(=O)C2CCN(Cc3cc4ccccc4n3Cc3ccc(C)cc3)CC2)c1 | 1.2% | 1.0 | i | · | · | ·
Cc1ccc(/C=C/c2onc(C)c2S(=O)(=O)N2CCC(C(=O)NCc3ccc(OC(C)C)cc3)CC2)cc1 | 2.6% | -13.1 | i | · | · | ·
SMILES | RXFP1 ag | RXFP1 antag | PTHR1 ag | NPSR antag | TSHR antag | TCR activator
O=C(c1cccc(Cl)c1)N1c2ncnn2C2(CCCCC2)[C@@H]2CCCC[C@@H]21 | -2.6% | -61.3* | -39.6% | · | · | ·
CN(C)S(=O)(=O)c1cccc(COc2ncnc3c(Cl)cc(Cl)cc23)c1 | 15.8µM* | 11.9 | -20.7% | · | 26.2 | 1.2%
COc1ccc2[nH]c3c(NCCC4=CCCCC4)ncnc3c2c1 | -0.9% | -71.2* | -47.4% | -57.4% | -73.5* | 3.2%
CC1CCCN(S(=O)(=O)c2csc(C(N)=O)c2)C1 (centres undefined) | 0.0% | 0.9 | i | · | -139.9* | 11.5%
COC(=O)CSc1nc(N)c(C#N)c(-c2ccc(O)cc2)c1C#N | 23.1% | 31.2 | -0.8% | 43.1% | -7.7 | 4.4%
COc1ccc(OCC(=O)NC(=S)Nc2ccc3c4c(cccc24)CC3)cc1 | 20µM* | 12.8 | -22.2% | -57.5% | 5.8 | -6.6%
O=C(CCc1ccccc1)N(Cc1cccnc1)c1nc2c(F)cc(F)cc2s1 | 0.4% | -86.0* | -42.7% | · | · | ·
O=C(CN1C(=O)/C(=C/c2ccccc2)SC1=S)NC1C=CS(=O)(=O)C1 (centres undefined) | 0.5% | -16.3 | -1.6% | · | -3.2 | -2.0%
CCC(C)NC(=O)C(Cc1ccccc1)NS(=O)(=O)c1ccc2c(c1)CCC(=O)N2 (centres undefined) | -0.6% | -71.2* | i | · | -7.4 | 2.4%
CCc1ccc(/C=C/C(=O)c2cc(Br)ccc(=O)c2O)cc1 | -2.8% | ? | -20.7%[57.5 µM] | -25.1%[46.1 µM] | -87.2* | 2.3%
CCOc1ccc(NC(=O)CN(C)S(=O)(=O)c2ccc3c(c2)CCC(=O)N3)cc1 | -2.5% | -4.5 | i | 6.7% | 6.9 | 2.4%
COC(=O)c1cc(Br)c(=O)n(CCc2ccccc2)c1 | 3.7% | 5.3 | i | -1.2%[46.1 µM] | -11.7 | 10.0%
O=C(OCc1ccccc1)c1ccc(NCc2cc(O)ccc2O)cc1 | · | -35.9 | -34.3% | · | · | -0.1%
Cc1ccc(-c2csc(/C=C3/SC(C)C(=O)N3CC(=O)Nc3ccccc3F)n2)cc1 (centres undefined) | · | -83.7* | -10.0% | · | · | 2.1%
COCC(C)n1c(-c2ccc3c(c2)NC(=O)CO3)csc1=Nc1ccc(OC(F)F)cc1 (centres undefined) | 0.3% | -4.7 | -26.1% | 10µM* | -39.0 | -4.0%
CN1/C(=C\C(=O)c2ccco2)C(C)(C)c2ccccc21 | 0.4% | -85.5* | -0.5%[57.5 µM] | -12.0%[46.1 µM] | -5.3 | 2.7%
Nc1nc(SCC(=O)Nc2cc(Cl)ccc2Cl)n[nH]1 | · | -4.0 | -2.3% | · | -24.4 | -4.2%
O=C(Nc1cccc(NC(=O)c2cccs2)c1)c1ccc(Br)cc1 | 2.7% | -70.7* | i | · | -17.3 | 5.9%
CCCNC(=O)C1CCC(Cn2c(=O)c3sccc3n(CC(=O)NCc3cccc(OC)c3OC)c2=O)CC1 (centres undefined) | 22.4µM* | · | ? | · | · | ·
CCNC(=O)c1c(NC(=O)Cc2coc3cc(C)ccc23)sc2c1CCCC2 | 1.3% | -29.8 | -3.1% | · | · | ·
COCCCn1c(=S)[nH]c2sc3c(c2c1=O)CCCS3 | 15.8µM* | -2.4 | i | 7.94µM* | 2.8 | 2.0%
